Only some compounds are listed: those with a hit (about 17% of all), similar ones and a draw of the others.
DT40 TDP1 CPT: growth inhibition of DT40 Tdp1-/-;hTDP1 cells with camptothecin (screen for TDP1 inhibitors); chicken DT40 Tdp1-/-;hTDP1 cells + 20 nM CPT, ATP luminescence, 48 h; Potency, µM (top dose mostly 46.2 µM), for inactives: at the highest dose activity change, negative = growth inhibition, actives largely listed as inhibitors; actives 12% (n = 420,000); also: % is scaled to controls: 0 for no effect and ±100 for the full control effect; nearly all actives have a fitted effect of over 55% in size
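Chicken DT40 Tdp1-/- cells complemented with human TDP1, 400 cells/well, exposed to compounds plus 20 nM camptothecin for at least 48 h at 37 C; viability read as ATP content by CellTiter-Glo luminescence.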
TDP1 cell noCPT: qHTS for Inhibitors of human tyrosyl-DNA phosphodiesterase 1 (TDP1): qHTS in cells in absence of CPT; actives 15% (n = 420,000); DT40 Tdp1-/- hTDP1 cells, no CPT, ATP luminescence, 48 h; AID 686978, 2013; Potency, µM (highest dose often 46.2 µM), for the others: at the highest dose activity change, negative = growth inhibition, actives largely listed as inhibitors; also: % is scaled to controls: 0 for no effect and ±100 for the full control effect; nearly all actives have a fitted effect of over 55% in size
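Stably hTDP1-transfected Tdp1-null chicken DT40 cells were treated with library compounds minus camptothecin and grown for at least 48 hr at 37 °C, after which cellular ATP was quantified by luminescence.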
TDP1 inh: blocks human tyrosyl-DNA phosphodiesterase 1. actives 0.28% (n = 350,000). AID 485290. Potency, µM (top dose mostly 130 µM), inactives show top-dose activity change, negative = inhibition, actives largely listed as inhibitors. recombinant TDP1, AlphaScreen DNA substrate cleavage; also: % is scaled to controls: 0 for no effect and ±100 for the full control effect; nearly all actives have a fitted effect of over 40% in size
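E. coli-derived human Tdp1, 1 nM final. Cpd preinc 15 min RT; substrate 15 nM final, 5 min RT; AS bead mix 10 ug/ml final, 10 min RT. Signal loss = tyrosine-FITC cleavage. No-enzyme wells = max signal.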
ClpP mod: qHTS Assay for Activators of ClpP; purified B. subtilis ClpP, FRET peptide cleavage, 20 min; actives 1.9% (n = 340,000); Potency, µM (titrated, usually from 57.5 µM), for inactives: top-dose activity change, negative = active; active = well fitted falling curve with a large enough effect; inconclusive = small, poorly fitted or top-dose-only effect; inactive = no such curve, though single readings can be large or run the other way; also: the source files actives as falling curves though it sought activators and does not explain the sign; nearly all actives have a fitted effect of over 65% in size
Target sequence (P80244 whole entry, looked up): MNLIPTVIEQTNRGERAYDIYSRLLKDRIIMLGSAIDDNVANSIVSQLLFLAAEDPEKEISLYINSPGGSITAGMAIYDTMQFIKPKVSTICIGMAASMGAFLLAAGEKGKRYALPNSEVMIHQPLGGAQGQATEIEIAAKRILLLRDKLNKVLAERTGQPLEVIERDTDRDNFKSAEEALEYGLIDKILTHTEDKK
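Buffer: 100 mM Tris/HCl pH8, 100 mM KCl, 0.05% low protease BSA, 2.5% glycerol, 0.01% Tween-20. ClpP 10 microg/mL final; 20 min RT; delta FRET normalized to ADEP and DMSO controls.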
The depositor's hits bear a star; ? = inconclusive; / = no result given; [ ] = dose if it differs, or a comment. Unless noted, calls follow the shape of the dose curve; as a rule, active = well fitted curve in the direction sought with a large enough effect; inconclusive = small, poorly fitted or top-dose-only effect, or another doubt; inactive = no such curve, though single readings can be large; an effect the other way counts as inactive or inconclusive. Potency is read from the fitted curve at half-maximal effect.

SMILES	DT40 TDP1 CPT	TDP1 cell noCPT	TDP1 inh	ClpP mod
O=[N+]([O-])c1ccc(NN=Cc2ccccc2)nc1	-4%	-2%	/	-3%
CCCCN(CC)CCCNC(=S)Nc1ccc2nc(N3CCN(C)CC3)cc(C)c2c1	?	16µM*	6%	/
CC(C)Oc1ccc(CN2CCCC(CO)(Cc3ccccc3)C2)cc1CO (stereo unspecified)	29µM*	?	/	/
Cc1cc(C(=O)NCc2nc(-c3ccccc3NC(=O)C3CCCO3)oc2C)nc(C)n1 (stereo unspecified)	8%	-30%	/	/
c1ccc2c(c1)CC(N1CCN(c3cccc4c3OCCO4)CC1)C2	/	/	10%	/
COC(=O)c1ccc(/C=N/Nc2nc3ccccc3[nH]2)cc1	?	?	3%	/
Cc1ccc(-n2nc(C)c3c(C(=O)O)cc(C)nc32)cc1	6%	7%	-8%	-2%
CN(C)NC(=S)Nc1cccc(C(F)(F)F)c1	16%	-4%	-2%	/
CC(NC(=O)CCCc1ccccc1)c1ccncc1 (stereo unspecified)	9%	-10%	/	-3%
Cc1ccc(NC(=O)CN(C)C(=O)COc2cccc3cccnc23)cc1	3.7µM*	2.9µM*	-1%	-6%
O=C(C1CCN(S(=O)(=O)c2cccc3nonc23)CC1)N1CCCCC1	-1%	-9%	1%	/
O=C(N/N=C/c1cc(Br)ccc1O)c1ccccc1Cl	0.65µM*	0.92µM*	3%	-18%
Fc1ccc2nc(Nc3nc4cc5c(cc4s3)OCO5)sc2c1	?	?	-1%	?
CCc1cccc(C)c1NC(=O)C1CCN(S(=O)(=O)c2c(C)noc2/C=C/c2c(C)cc(C)cc2C)CC1	?	10µM*	7%	-3%
Cc1c(C(=O)N/N=C/c2ccc(N(C)C)cc2)[nH]c2ccc(Cl)cc12	5.8µM*	5.8µM*	8%	32µM*
CCCCN(CC)C(=O)C1CCC(CNS(=O)(=O)c2cccc3nsnc23)CC1 (stereo unspecified)	23µM*	9.2µM*	0%	-2%
Cc1ccc(CNC(=O)c2nnc(Cc3cccc(F)c3)o2)cc1	-20%	-22%	-5%	-1%
CC(C)CN(Cc1cc(=O)oc2cc3c(cc12)CCCC3)CC(C)C	?	21µM*	3%	-4%
Cc1ccc(S(=O)(=O)NNC(=O)C2Cc3c(ccc4ccccc34)O2)cc1 (stereo unspecified)	?	23µM*	-3%	-4%
COc1ccc(CCn2nnc3ccccc3c2=O)cc1OC	-24%	?	/	-1%
O=C(CS(=O)c1ccc(C(F)(F)F)cc1[N+](=O)[O-])Oc1ccc(Cl)cc1 (stereo unspecified)	9.2µM*	12µM*	6%	-2%
COc1ccc(-c2cc(-c3ccccc3)c(C#N)c(SCC(O)CS(=O)(=O)Cc3ccc(Cl)cc3)n2)cc1 (stereo unspecified)	-24%	?	0%[12.3 µM]	4%
CN(C)CCNC(=O)c1cccc(-c2cnc3c(NC=O)cc(-c4ccc(F)cc4)cn23)c1	4.6µM*	5.2µM*	/	-20%
O=C(Nc1ccc(F)cc1)N1CCCN(c2nccc(C(F)(F)F)n2)CC1	-28%	?	6%	1%
O=C(O)CCc1c2ccc(=O)c(O)c-2oc2c(O)c(O)ccc12	-17%	-12%	/	-11%
SMILES	DT40 TDP1 CPT	TDP1 cell noCPT	TDP1 inh	ClpP mod
Cc1ccc(CSc2ncnc3c2cnn3-c2ccccc2)cc1	-8%	?	1%	25µM*
COc1cc(NC2c3ccccc3C(=O)N2Cc2ccccc2Cl)cc(OC)c1OC (stereo unspecified)	-18%	-28%	1%	1%
CCOCCCNC(=O)CN1C(=O)NC(Cc2c[nH]c3ccccc23)C1=O (stereo unspecified)	-5%	19%	/	0%
COc1ccc(S(=O)(=O)NCC(c2ccco2)N2CCN(c3ccc(F)cc3)CC2)cc1 (stereo unspecified)	?	?	10%	-5%
COc1ccc(S(=O)(=O)Nc2cccc3c2O[C@H](CN(C)Cc2ccc(Oc4ccccc4)cc2)[C@@H](C)CN([C@H](C)CO)C3=O)cc1	16µM*	21µM*	2%	-1%
COc1ccc(C(C)=O)cc1CSc1ccc2c(c1)OCCO2	-20%	-28%	0%	/

Assay outcomes (PubChem BioAssay)
